# Measured values as given in PubChem BioAssay (Tox21).
# Inconclusive results are not listed. Activity calls are given as the source filed them. The call rests on the fitted dose curve; in most records, active means well fitted cell-killing curve with a large enough effect in the repeat runs; inconclusive means weak or mixed curves, or effect the other way; inactive means flat fitted curve, though single readings scatter.
# Assay: qHTS RealTime-Glo MT Cell Viability Assay in HEK293 cells - 0 hour (AID 1224880); further: top concentration of the series differs between compounds; nearly all actives have a fitted effect of over 45% in size
# Conditions: RealTime-Glo luminescence; series mostly up to 76.8 µM
# Excerpt: U.S. Tox21 Program National Center for Advancing Translational Sciences [NCATS] NIH Chemical Genomics Center [NCGC] U.S. Environmental Protection Agency [EPA] National Institutes of Environmental Health Sciences [NIEHS] National Toxicology Program [NTP] U.S. Food and Drug Administration [FDA] Tox21 Assay Overview: Measure of cell viability is critical in the cell-base assay. Analysis of cell viability is necessary for the characterization of cell responses to cytotoxic drugs and environmental stress. A RealTime-Glo MT Cell Viability Assay to monitor cell viability in real time of continues cell culture during 40 hours of compound treatment was used to screen Tox21 10K library compounds in Hek293 cells. The RealTime-Glo MT Cell Viability Assay is a nonlytic, homogeneous, bioluminescent method to measure cell viability in real time using a simple, plate-based method. The assay involves adding NanoLuc luciferase and a cell-permeant prosubstrate to cells in culture. Viable cells reduce the proprietary prosubstrate to generate a substrate for NanoLuc luciferase. This substrate diffuses from cells into the surrounding culture medium, where it is rapidly used by the NanoLuc Enzyme to produce a luminescent signal. The signal correlates with the number of viable cells, making the assay well suited for cytotoxicity studies.
# Tox21 Assay Protocol Summary: The mixture of Hek293 cell suspension and reagents were dispensed at 600cells/6 ul/well in 1536-well tissue culture treated black solid bottom plates using a Multidrop dispenser. After the assay plates were incubated at a 37 C/5% CO2 incubator for 5 hours, 23 nL of compounds dissolved in DMSO, positive and negative controls was transferred to the assay plate by a pintool work station. The plates were incubated at 37 C for 40 hours. The luminescence intensity were measured at 0h, 8h, 16h, 24h, 32h and 40h time points using ViewLux plate reader during compound treatment.
# On the % scale 0 is the no-effect control and ±100 the full control effect.
Structure (SMILES),outcome,"activity change, negative = cytotoxicity"
CCC1(C2=NCCN2)Cc2ccccc2O1 (stereo not given),inactive,–
CCOP(=S)(OCC)Oc1ccc(S(C)=O)cc1 (stereo not given),inactive,–
Cc1nc2ccccc2c(=O)n1-c1ccccc1Cl,inactive,–
C=CC(=O)NC(C)(C)CC(C)=O,inactive,–
CCCCCCCCP(=O)(O)O,inactive,–
Cc1ccc2c(C)cccc2c1,inactive,–
N#CC1(N=NC2(C#N)CCCCC2)CCCCC1,inactive,–
CCSCc1ccccc1OC(=O)NC,inactive,–
COP(=O)(OC)OC(Br)C(Cl)(Cl)Br (stereo not given),inactive,–
CCC1(CCC(C)C)C(=O)NC(=O)NC1=O,inactive,–
CCOP(=S)(OCC)SCSc1cc(Cl)ccc1Cl,inactive,–
CCOC(=O)c1cncn1C(C)c1ccccc1 (stereo not given),inactive,–
CC(C)(C)CC(C)(C)c1ccc(O)cc1,inactive,–
O=C(O)C(F)(F)C(F)(F)C(F)(F)C(F)(F)C(F)(F)F,inactive,–
CCCC[P+](CC)(CCCC)CCCC (tested in a mixture with another compound),inactive,–
COc1ccc(C(O)(c2cncnc2)C2CC2)cc1 (stereo not given),inactive,–
C[Si](Cn1cncn1)(c1ccc(F)cc1)c1ccc(F)cc1,inactive,–
CN(C1CCCCC1)C1CCCCC1,inactive,–
C[N+]1(CCC(C(N)=O)(c2ccccc2)c2ccccc2)CCCCC1,inactive,–
C[C@H]1[C@@H]2Cc3ccc(O)cc3[C@@]1(C)CCN2C,inactive,–

Structure (SMILES),outcome,"activity change, negative = cytotoxicity"
CCCCC#N,inactive,–
O=C(O)c1cc(Cl)ccc1Cl,inactive,–
c1ccc2sc(SNC3CCCCC3)nc2c1,inactive,–
CC(Oc1cc(Cl)c(Cl)cc1Cl)C(=O)O (stereo not given),inactive,–
CC(C)c1ccc(OP(=O)(Oc2ccc(C(C)C)cc2)Oc2ccc(C(C)C)cc2)cc1,inactive,–
CCCSP(=S)(OCC)Oc1ccc(SC)cc1 (stereo not given),inactive,–
CCOC(=O)NC(O)C(Cl)(Cl)Cl (stereo not given),inactive,–
O=[N+]([O-])O[C@H]1CO[C@H]2[C@@H]1OC[C@H]2O[N+](=O)[O-],inactive,–
Nc1cc(Cl)cc(C(=O)O)c1Cl,inactive,–
CC(C)OC(=O)Cc1ccccc1,inactive,–
COc1cc(CC(C)N)c(OC)cc1Br (stereo not given),inactive,–
O=C(O)c1ccc(=O)[nH]c1,inactive,–
CCOc1cccc(C2(N3CCN(c4ccccc4)CC3)CCC(C)CC2)c1 (stereo not given),inactive,–
CCC1(CC)C(=O)NC(=O)NC1=O,inactive,–
CCCCCCCCCCCCN=C(N)N,–,2.39% [at 2.72 µM] (inactive)
Cc1ccccc1,inactive,–
CC(C)(C)NCC(O)c1ccccc1Cl (stereo not given),inactive,–
CCOC(=O)C1OC1(C)c1ccccc1 (stereo not given),inactive,–
CC(O)CN1CCN(CC(=O)[O-])CCN(CC(=O)[O-])CCN(CC(=O)[O-])CC1.[Gd+3] (stereo not given),inactive,–
CC(Oc1cccc(Cl)c1)C(=O)O (stereo not given),inactive,–
